Source: ChEMBL document CHEMBL3988442, “University of Dundee, Small-Polar-MMV Screening Library” (2021)
Screen size: about 48,000 compounds; about 13,000 (27%) showed an effect of 50% or more. The list shows a part of the results.

system: Wolbachia pipientis; test: Anti-Wolbachia Cell-Based Screen; type: functional; design: scale not given: in the data most compounds retested in dose-response had high values; settings: 5 µM

| Compound | Percent Effect |
| --- | --- |
| CN(C)CCN(C)C(=O)NC1CCC(Oc2ccccc2C#N)CC1 (configuration not stated) | -10.57% |
| Cc1noc(C)c1C(=O)NCC(c1ccsc1)N(C)C (configuration not stated) | 115.3% |
| COc1cccc(-c2noc(C3CCN(Cc4ccccc4C)C3)n2)c1.Cl (configuration not stated) | 79.37% |
| CCSCc1ccnc(NC(=O)C2CCOC2)c1 (configuration not stated) | 20.8% |
| Nc1cc(CCC2CN(Cc3cccc(C(=O)O)c3)CCO2)ccn1 (configuration not stated) | 106.3% |
| COc1cc(N2CCC3(CC2)C(c2ccncc2)CC(=O)N3C)ncn1 (configuration not stated) | 16.73% |
| Cl.Cl.Fc1cccc(-c2c[nH]c(C3CCCN3)n2)c1 (configuration not stated) | -26.74% |
| O=C(CCc1cc2n(n1)CCCN(C(=O)c1ccncc1)C2)NC1CC1 | 139.8% |
| Cc1ccc(O)c(C(=O)NCCCS(=O)(=O)Cc2ccccc2)c1 | -4.048% |
| Cc1cc(C(=O)NS(=O)(=O)Cc2ccon2)c(C)n1C(C)C | 19.94% |
| CCOc1ccc(CC(=O)N2CCCC(n3nc(C)nc3C)C2)cc1 (configuration not stated) | 81.54% |
| O=C(C1CCC2(CCN(CC3CC3)CC2)O1)N1CCCC1.O=C(O)C(F)(F)F (configuration not stated) | -8.008% |
| CCC(CN1CCN(C)CC1)NC(=O)C1(c2cccc(F)c2)CC1.O=C(O)CC(O)(CC(=O)O)C(=O)O (configuration not stated) | 126% |
| O=C(C1CCC2(CCN(c3nncs3)CC2)C1)N1CCCC1 (configuration not stated) | -10.32% |
| CN(c1ccccc1)S(=O)(=O)c1cc2c(c(C(=O)O)c1)OCCO2 | 4.597% |
| O=C(c1cc(-c2ccn(CC3CC3)n2)n2ccccc12)N1CCCO1 | -14.88% |
| COC(=O)N1CCc2ccc(NC(=O)c3cn(C)nn3)cc2C1 | 2.493% |
| CN(Cc1c(F)cccc1Cl)C(=O)Nc1cnn(CC(N)=O)c1 | -4.374% |
| Cn1ccnc1SCCNC(=O)c1cc(S(N)(=O)=O)ccc1F | -8.563% |
| Cc1nc(COCC2CNCc3nccn3C2)cs1 (configuration not stated) | 1.667% |
| CSc1ccccc1CN1CCn2nc(CNC(C)=O)cc2C1 | -10.31% |
| CNS(=O)(=O)c1ccc(C(=O)N2CCCC2c2ccccc2C)o1 (configuration not stated) | 116.1% |
| Cc1nsc(NC(=O)N2CCc3sccc3C2)n1 | 105.8% |
| Cc1ncsc1CCN(C)C(=O)c1ncccc1O | -5.816% |
| CNC(=O)[C@@H]1CN(C(=O)CCOC)C[C@H]1c1ccnc(N2CCCC2)n1.Cl | 97.41% |
| Cc1noc(CNc2ccccc2N2CCCCC2)n1 | 5.096% |

| Compound | Percent Effect |
| --- | --- |
| Cc1[nH]c2ccccc2c1CCNC(=O)N1CCC2(C1)OCCO2 | 5.663% |
| O=C(O)[C@H]1OCC(=O)N(Cc2cccc(Cl)c2)[C@@H]1c1ccccc1 | 97.67% |
| CC(NC(=O)NCc1cc[nH]n1)c1ccc2c(c1)CCC(=O)N2 (configuration not stated) | -0.03999% |
| Cc1nc(C)n(CC2CCCN2Cc2cn3c(C)cccc3n2)n1 (configuration not stated) | -8.673% |
| CN(CCO)Cc1nnc(C2CCN(C(=O)C(C)(C)C)CC2)n1C | 1.717% |
| O=C(NCCCn1ccnn1)C1CCCN(C2CCCC2)C1 (configuration not stated) | 9.707% |
| O=C(CC1CC1)N1CCC2(CC1)CN(CCn1cccn1)C(=O)CO2 | 0.04038% |
| CS(=O)(=O)Nc1cccc(CNC(=O)CCC(=O)c2cccs2)c1 | 1.298% |
| COc1cccc(-c2noc(C3CCN(Cc4ccccc4F)C3)n2)c1.Cl (configuration not stated) | 108.2% |
| Cc1cnn(Cc2cc(F)ccc2F)c1NC(=O)CNC(=O)C1CC1 | -28.4% |
| CCn1ncnc1C(C)NC(=O)C1CCN(C(=O)COC)CC1 (configuration not stated) | 0.6867% |
| CNS(=O)(=O)c1ccc(CNC(=O)c2ccccn2)cc1 | 0.2857% |
| O=C(c1cccn1Cc1cccs1)N1CCN(C2CC2)CC1 | 5.207% |
| CCN(Cc1cccc(C)c1)Cc1nc2c(cnn2C)c(=O)[nH]1 | 145.1% |
| O=C(c1ncccn1)N1C[C@@H]2COC[C@]2(c2nnc(C3CC3)o2)C1 | -0.5118% |
| Cc1ccc(NC2CCN(C(=O)C(C)n3cncn3)CC2)nn1 (configuration not stated) | 101.5% |
| CS(=O)(=O)NCC(=O)NC(Cc1ccccc1)C1CCCC1 (configuration not stated) | -11.78% |
| c1ccc2nc(N3CCCC(Cn4cncn4)C3)cnc2c1 (configuration not stated) | 3.637% |
| CCCC(C)CS(=O)(=O)NCc1cccnc1N(C)C (configuration not stated) | 13.21% |
| CN1CCN(C(=O)[C@H]2C[C@H]3[C@H](CCN3Cc3cccs3)O2)CC1.O=C(O)C(F)(F)F.O=C(O)C(F)(F)F | 106.2% |
| CCCN1CCC(CNC(=O)C2(c3cc(C)cc(C)c3)CCC2)C1 (configuration not stated) | 132% |
| CCc1cc(NC(CCO)c2ccc(OC)cc2)n2nccc2n1 (configuration not stated) | 6.902% |
| COC(=O)c1cccc(S(=O)(=O)NC(=O)CC2CCCC2)c1 | 1.549% |
| O=C(C1CCOCC1)N1CCO[C@H]2[C@@H](OCc3ccncc3)CC[C@@H]21 | -9.852% |
| CCOCC(=O)N1CCCn2c(CN3CCCCC3)nnc2C1 | 101.4% |
| Cc1c(CN2C[C@H](O)[C@@H](N3CCOCC3)C2)[nH]c2ccc(F)cc12 | 90.42% |
